Inconclusive results are not listed. Calls of active or inactive are those of the source. The call rests on the fitted dose curve; in most records, active means well fitted curve in the direction sought with a large enough effect; inconclusive means small, poorly fitted or top-dose-only effect, or another doubt; inactive means no such curve, though single readings can be large; an effect the other way counts as inactive or inconclusive.
Key:
HACAT = assay: qHTS assay to identify novel small-molecules to repurpose for Merkel cell carcinoma treatment (AID 1296009); settings: MCC and control cell lines, CellTiter-Glo viability, 72 h; at 44.8 µM (top of the series) unless noted; further: nearly all actives have a fitted effect of over 60% in size
How it was run: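 Viability readout: ATP luminescence (CellTiter-Glo) after 72 hr drug exposure at 37 degree celsius. Dose-response format was 8 points for NPC and 11 points for MIPE; data normalized to in-plate controls.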

C33A = assay: Primary qHTS to identify gynecologic anti-cancer compounds using libraries of approved drugs and bioactive compounds (AID 1345084); settings: Gynecologic cancer cell panel viability, ATPlite luminescence, 48 h; series mostly up to 57.5 µM; further: on the % scale 0 is the no-effect control and ±100 the full control effect; nearly all actives have a fitted effect of over 55% in size
How it was run: (§1)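 ATP-based viability (ATPlite), 1,000 cells/well, 16 h pre-incubation, 48 h compound at 37 C, 5% CO2, 15 min RT before read.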

CAOV3 = assay: as above; settings: Gynecologic cancer cell panel viability, ATPlite luminescence, 48 h; series mostly up to 57.5 µM
How it was run: as §1

CASKI = assay: as above; settings: Gynecologic cancer cell panel viability, ATPlite luminescence, 48 h; series mostly up to 57.5 µM
How it was run: as §1

Es-2 = assay: as above; settings: Gynecologic cancer cell panel viability, ATPlite luminescence, 48 h; series mostly up to 57.5 µM
How it was run: as §1

HeLa = assay: as above; settings: Gynecologic cancer cell panel viability, ATPlite luminescence, 48 h; series mostly up to 57.5 µM
How it was run: as §1

Hek293T = assay: as above; settings: Gynecologic cancer cell panel viability, ATPlite luminescence, 48 h, control line for the selectivity index; series mostly up to 57.5 µM
How it was run: as §1

JEG-3 = assay: as above; settings: Gynecologic cancer cell panel viability, ATPlite luminescence, 48 h; series mostly up to 57.5 µM
How it was run: as §1

C[C@]1(C2CCCC2)Cc2cc(OCC(=O)O)c(Cl)c(Cl)c2C1=O
inactive: outcome (HACAT) | Potency (C33A) | Potency (CAOV3) | outcome (CASKI) | Potency (Es-2) | Potency (HeLa) | Potency (Hek293T) | Potency (JEG-3)

O=C(Cc1ccccc1)OC[C@H]1O[C@H](O[C@H]2O[C@H](CO)[C@@H](O)[C@H](O)[C@H]2O)[C@H](O)[C@@H](O)[C@@H]1O
inactive: outcome (HACAT) inactive [at 17.4 µM] | Potency (C33A) | Potency (CAOV3) | outcome (CASKI) | Potency (Es-2) | Potency (HeLa) | Potency (Hek293T) | Potency (JEG-3)

CC1=CC(=O)CC(C)(C)C1CO[C@@H]1O[C@H](CO)[C@@H](O)[C@H](O)[C@H]1O (stereo partly drawn)
inactive: outcome (HACAT) | Potency (C33A) | Potency (CAOV3) | outcome (CASKI) | Potency (Es-2) | Potency (HeLa) | Potency (Hek293T) | Potency (JEG-3)

C[C@@H]1O[C@@H](O[C@H]2[C@H](OC(=O)[C@]34CCC(C)(C)C[C@H]3C3=CCC5[C@@]6(C)CC[C@H](O[C@@H]7O[C@H](CO[C@@H]8OC[C@H](O)[C@H](O)[C@H]8O[C@@H]8OC[C@@H](O)[C@H](O)[C@H]8O)[C@@H](O)[C@H](O)[C@H]7O)C(C)(C)C6CC[C@@]5(C)[C@]3(C)C[C@H]4O)O[C@H](CO)[C@@H](O)[C@@H]2O)[C@H](O[C@@H]2O[C@H](CO)[C@@H](O)[C@H](O)[C@H]2O)[C@H](O)[C@H]1O[C@@H]1OC[C@@H](O)[C@H](O[C@@H]2OC[C@@H](O)[C@H](O)[C@H]2O)[C@H]1O (stereo partly drawn)
inactive: outcome (HACAT) inactive [at 4.96 µM] | activity change, negative = cytotoxicity (C33A) 6.83% [at 6.55 µM] | activity change, negative = cytotoxicity (CAOV3) -0.37% [at 6.55 µM] | activity change, negative = cytotoxicity (CASKI) -2.72% [at 6.55 µM] | activity change, negative = cytotoxicity (Es-2) -1.37% [at 6.55 µM] | activity change, negative = cytotoxicity (HeLa) 0.0394% [at 6.55 µM] | activity change, negative = cytotoxicity (Hek293T) 6.55% [at 6.55 µM] | activity change, negative = cytotoxicity (JEG-3) 9.73% [at 6.55 µM]

CCc1cc(CC[C@]2(C3CCCC3)CC(O)=C(Cc3nc4nc(C)cc(C)n4n3)C(=O)O2)cc(CC)n1
inactive: outcome (HACAT) | Potency (C33A) | Potency (CAOV3) | outcome (CASKI) | Potency (Es-2) | Potency (HeLa) | Potency (Hek293T) | Potency (JEG-3)

CC1(C)COC(=O)[C@@H]1O[C@@H]1O[C@H](CO)[C@@H](O)[C@H](O)[C@H]1O
inactive: outcome (HACAT) | Potency (C33A) | Potency (CAOV3) | outcome (CASKI) | Potency (Es-2) | Potency (HeLa) | Potency (Hek293T) | Potency (JEG-3)

COC(=O)C1=CO[C@@H](O[C@@H]2O[C@H](CO)[C@@H](O)[C@H](O)[C@H]2O)[C@@H]2[C@@H](C(=O)O)CC[C@H]12
inactive: outcome (HACAT) inactive [at 17.4 µM] | Potency (C33A) | Potency (CAOV3) | outcome (CASKI) | Potency (Es-2) | Potency (HeLa) | Potency (Hek293T) | Potency (JEG-3)

COC(=O)C1=CO[C@@H](O[C@@H]2O[C@H](CO)[C@@H](O)[C@H](O)[C@H]2O)[C@H]2[C@@H]1[C@H](O)C[C@]2(C)O
inactive: outcome (HACAT) inactive [at 17.4 µM] | Potency (C33A) | Potency (CAOV3) | outcome (CASKI) | Potency (Es-2) | Potency (HeLa) | Potency (Hek293T) | Potency (JEG-3)

COc1cc(O)c2c(c1)C1(OC2=O)C(C)=CC(=O)C1O (stereo not drawn)
inactive: outcome (HACAT) | Potency (C33A) | Potency (CAOV3) | outcome (CASKI) | Potency (Es-2) | Potency (HeLa) | Potency (Hek293T) | Potency (JEG-3)

COc1ccc(C(=O)OC2C3C=COC(OC4OC(CO)C(O)C(O)C4O)C3C3(CO)OC23)cc1OC (stereo not drawn)
inactive: outcome (HACAT) inactive [at 17.4 µM] | Potency (C33A) | Potency (CAOV3) | outcome (CASKI) | Potency (Es-2) | Potency (HeLa) | Potency (Hek293T) | Potency (JEG-3)

CC(CC12CCCN1C(=O)C1CCCN1C2=O)OC(N)=O (stereo not drawn)
inactive: outcome (HACAT) | Potency (C33A) | Potency (CAOV3) | outcome (CASKI) | Potency (Es-2) | Potency (HeLa) | Potency (Hek293T) | Potency (JEG-3)

CCC12CCCN3CCc4c(n(c5ccccc45)C(O)C1)C32 (stereo not drawn)
inactive: outcome (HACAT) | Potency (C33A) | Potency (CAOV3) | outcome (CASKI) | Potency (Es-2) | Potency (HeLa) | Potency (Hek293T) | Potency (JEG-3)

C[C@H](/C=C/[C@@]1(O)[C@H](C)CC(=O)CC1(C)C)O[C@@H]1O[C@H](CO[C@@H]2OC[C@@H](O)[C@H](O)[C@H]2O)[C@@H](O)[C@H](O)[C@H]1O
inactive: outcome (HACAT) inactive [at 17.4 µM] | Potency (C33A) | Potency (CAOV3) | outcome (CASKI) | Potency (Es-2) | Potency (HeLa) | Potency (Hek293T) | Potency (JEG-3)

Cc1c(F)cc(C(=O)NC2CC2)cc1-c1ccc(C(=O)NCC(C)(C)C)cn1
inactive: outcome (HACAT) | Potency (C33A) | Potency (CAOV3) | outcome (CASKI) | Potency (Es-2) | Potency (HeLa) | Potency (Hek293T) | Potency (JEG-3)

CC1(C)CC[C@]2(C(=O)O)[C@H](O)C[C@]3(C)C(=CCC4[C@@]5(C)CC[C@H](O[C@@H]6OC[C@@H](O)[C@H](O)[C@H]6O)[C@@](C)(C(=O)O)C5CC[C@]43C)[C@@H]2C1 (stereo partly drawn)
inactive: outcome (HACAT) inactive [at 17.4 µM] | Potency (C33A) | Potency (CAOV3) | outcome (CASKI) | Potency (Es-2) | Potency (HeLa) | Potency (Hek293T) | Potency (JEG-3)

C[C@]1(O)CC[C@@H]2C(C(=O)O)=CO[C@@H](O[C@@H]3O[C@H](CO)[C@@H](O)[C@H](O)[C@H]3O)[C@@H]21
inactive: outcome (HACAT) | Potency (C33A) | Potency (CAOV3) | outcome (CASKI) | Potency (Es-2) | Potency (HeLa) | Potency (Hek293T) | Potency (JEG-3)

COc1cc(C(=O)OC[C@@]2(O)CO[C@@H](O[C@H]3[C@H](Oc4ccc(O)cc4)O[C@H](CO)[C@@H](O)[C@@H]3O)[C@@H]2O)cc(OC)c1O
inactive: outcome (HACAT) inactive [at 17.4 µM] | Potency (C33A) | Potency (CAOV3) | outcome (CASKI) | Potency (Es-2) | Potency (HeLa) | Potency (Hek293T) | Potency (JEG-3)

Cc1cccc(NC(=O)CN2CCC(c3ccccn3)CC2)c1
inactive: outcome (HACAT) | Potency (C33A) | Potency (CAOV3) | outcome (CASKI) | Potency (Es-2) | Potency (HeLa) | Potency (Hek293T) | Potency (JEG-3)

COc1cc(OC)cc(-c2ccc3c(-c4ccc(F)cc4)[nH]nc3n2)c1
inactive: outcome (HACAT) | Potency (C33A) | Potency (CAOV3) | outcome (CASKI) | Potency (Es-2) | Potency (HeLa) | Potency (Hek293T) | Potency (JEG-3)

CC1(C(=O)O)CCCC2(C)C3CC4C5CC3(CCC12)CC45C (stereo not drawn)
inactive: outcome (HACAT) | Potency (C33A) | Potency (CAOV3) | outcome (CASKI) | Potency (Es-2) | Potency (HeLa) | Potency (Hek293T) | Potency (JEG-3)

COC(=O)[C@H](Cc1cccc(C(=N)N)c1)[C@@H](C)NC(=O)c1ccc(-c2cc[n+]([O-])cc2)cc1
inactive: outcome (HACAT) | Potency (C33A) | Potency (CAOV3) | outcome (CASKI) | Potency (Es-2) | Potency (HeLa) | Potency (Hek293T) | Potency (JEG-3)

C/C(=C\CO)CC/C=C(\C)C(=O)O[C@@H]1O[C@H](CO)[C@@H](O)[C@H](O)[C@H]1O
inactive: outcome (HACAT) | Potency (C33A) | Potency (CAOV3) | outcome (CASKI) | Potency (Es-2) | Potency (HeLa) | Potency (Hek293T) | Potency (JEG-3)

N[C@@H](CCNCc1ccc(Cl)cc1)C(=O)N1CCCCC1
inactive: outcome (HACAT) | Potency (C33A) | Potency (CAOV3) | outcome (CASKI) | Potency (Es-2) | Potency (HeLa) | Potency (Hek293T) | Potency (JEG-3)

COC(=O)C1=CO[C@@H](O[C@@H]2O[C@H](CO)[C@@H](O)[C@H](O)[C@H]2O)[C@@H]2C(CO)=CC[C@H]12
inactive: outcome (HACAT) | Potency (C33A) | Potency (CAOV3) | outcome (CASKI) | Potency (Es-2) | Potency (HeLa) | Potency (Hek293T) | Potency (JEG-3)

CC(C)=CCC[C@](C)(O[C@@H]1O[C@H](CO[C@@H]2O[C@@H](CO)[C@H](O)[C@H]2O)[C@@H](O)[C@H](O)[C@H]1O)[C@H]1CC[C@]2(C)[C@@H]1[C@H](O)C[C@@H]1[C@@]3(C)CC[C@H](O[C@@H]4O[C@H](CO)[C@@H](O)[C@H](O)[C@H]4O[C@@H]4O[C@H](CO)[C@@H](O)[C@H](O)[C@H]4O)C(C)(C)[C@@H]3CC[C@]12C
inactive: outcome (HACAT) inactive [at 17.4 µM] | Potency (C33A) | Potency (CAOV3) | outcome (CASKI) | Potency (Es-2) | Potency (HeLa) | Potency (Hek293T) | Potency (JEG-3)

CCC(C)(C)C1CCc2c(sc(NC(=O)c3ccc(Br)cc3)c2C#N)C1 (stereo not drawn)
inactive: outcome (HACAT) | Potency (C33A) | Potency (CAOV3) | outcome (CASKI) | Potency (Es-2) | Potency (HeLa) | Potency (Hek293T) | Potency (JEG-3)

From PubChem BioAssay (NCATS)
